Among all 64,000 compounds or so, about 15 (0.02%) were called active. The rule behind the calls is not given here. Only a sample is shown. Potency and affinity values are given separately.
Each molecule was assayed against Bcl-2-related protein A1 (Mus musculus) (UniProt Q07440) (assay: displacement of Bid BH3 peptide from Bfl-1 – biochemical, fluorescence polarization, FITC-Bid, mouse, primary screen (AID 432)). Details: at 20 µM, stronger effect = higher value.
Chain of Bcl-2-related protein A1 (Mus musculus) (Q07440 whole entry, looked up): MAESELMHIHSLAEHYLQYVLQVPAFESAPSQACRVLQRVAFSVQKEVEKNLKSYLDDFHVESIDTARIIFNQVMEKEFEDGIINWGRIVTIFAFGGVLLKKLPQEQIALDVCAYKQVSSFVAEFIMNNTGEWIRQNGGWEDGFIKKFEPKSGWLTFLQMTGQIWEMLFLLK

displacement, inactive:
O=C(CN1C(=O)CC(c2ccco2)Sc2ccccc21)NCC1CCCO1 (stereo unspecified) -4.3%, CCCN1CCN(C(=O)Cn2cccc2C(=O)c2ccccc2)CC1 -2.4%, COC(=O)CCC(=O)Nc1ccc(NC(C)=O)cc1 0.3%, COc1ccc(S(=O)(=O)n2nc(-c3cc(OC)c(OC)c(OC)c3)cc2N)cc1OC 3.4%, COc1ccc(OC)c(S(=O)(=O)n2nc(-c3ccccc3)cc2N)c1 -0.3%, CC(C)(C)Sc1nc(O)cc(=O)[nH]1 -4.4%, CN(c1ccccc1)S(=O)(=O)c1cc(C(=O)N2CCN(c3ccccn3)CC2)ccc1Cl -4.6%, CC1CN(C(=O)c2ccc(C(=O)c3ccccc3)cc2)CC(C)O1 (stereo unspecified) -0.8%, O=C1CC2CS(=O)(=O)CC2N1C1CCCCC1 (stereo unspecified) 2%, CCN(CC)S(=O)(=O)c1ccc(Cl)c(C(=O)NCC2CCCO2)c1 (stereo unspecified) -6.5%, COc1cccc(-c2nc(-c3ccccc3)no2)c1 -9.1%, COc1nc(-c2ccccc2)ccc1-c1noc(-c2ccc(F)cc2)n1 -1.8%, COc1cc(OC)cc(-c2nc(-c3cc4cc(C)ccc4nc3OC)no2)c1 -2%, COc1ccc(-c2ccc(-c3noc(-c4ccccc4)n3)c(OC)n2)cc1 -44.4%, COCCNC(=O)C(c1ccccc1)N(Cc1cccs1)C(=O)Cn1nnc2ccccc21 (stereo unspecified) 4.1%, CCCCCOc1ccc(C(=O)NC(CCC)C(=O)O)cc1 (stereo unspecified) 0.1%, CCCn1nnc(NCc2ccc(OCc3cccs3)c(OC)c2)n1 1.2%, CCCNC(=O)Nc1cc(C)on1 -15.6%, N#Cc1cc2c(nc1SCC1COc3ccccc3O1)CCC2 (stereo unspecified) -4.2%, O=C(CC(c1ccccc1O)N1CCCCC1)N1CCCCC1 (stereo unspecified) -9.2%, COc1ccccc1-n1cnnc1SC1CCOC1=O (stereo unspecified) -0.5%, O=C(CSc1nnnn1C1CCCCC1)Nc1cccc(NC(=O)c2ccco2)c1 6.6%, Cc1c(C(=O)NCc2cccnc2)oc2c1C(=O)CC(C)(C)C2 -2.3%, CCCc1[nH]nc2c1C(CCc1ccccc1)C(C#N)=C(N)O2 (stereo unspecified) -3.6%, Cc1nc(SCC(=O)NCC2CCCO2)c2oc3ccccc3c2n1 (stereo unspecified) -3.4%, CC(C)(O)c1nnn(-c2ccccc2)c1C(F)(F)F -3%, COc1cccc(CNCC(=O)N2C(C)CCCC2C)c1 (stereo unspecified) -0.5%, CNC(=O)c1cc2ccc(OC)cc2oc1=O -6.1%, O=C1CCc2cc(S(=O)(=O)N3CCC(C(=O)NC4CCCc5ccccc54)CC3)ccc2N1 (stereo unspecified) -5.6%, Cc1csc(-c2cnn(-c3ccccc3)c2NC(=O)c2ccccc2)n1 -3.3%, COc1cccc(-c2nn(C)c3sc(C(=O)NCc4ccccn4)cc23)c1 3.4%, COC(=O)c1ccc(NC(=O)C2C3C=CC(O3)C2C(=O)O)cc1 (stereo unspecified) 1.3%, Cc1cccc(-n2c(SCC(=O)N3CCCC3)nnc2-c2ccccn2)c1C -5.2%, CCC/C(O)=C1\C(=O)CC(C)(C)CC1=NCCO 2.8%, O=S(=O)(c1ccc(Br)s1)n1cccn1 -3.1%, O=C(Nc1nncs1)C1COc2ccccc2O1 (stereo unspecified) -5%, O=C(NC(NCCCN1CCOCC1)(C(F)(F)F)C(F)(F)F)C1CCCCC1 -1.1%, Cc1nc(NCCN2CCOCC2)c2nnn(Cc3c(F)cccc3Cl)c2n1 -1.3%, CCOC(=O)/C(C#N)=C(\N)C(C)C(=O)Nc1ccccn1 (stereo unspecified) -3.2%, CCOC(=O)CNC(=O)CSc1nc2cccnc2n1C1CCCCC1 -8.1%, Cn1c(NC(=O)c2cc(Br)ccc2Cl)cc(=O)n(C)c1=O -6.3%
